tim10-1 inh: growth inhibitors of tim10-1 mutant yeast, primary screen, luminescence, uHTS. S. cerevisiae tim10-1 ts strain growth, BacTiter-Glo, 24 h. inhibition, % at 20 µM. 330,000 tested, 2.2% active. AID 463190, 2010;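 active means inhibition of at least 40%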;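 further: mutant grown at 25 °C; 0% = DMSO wells with yeast and 100% = wells holding no yeast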
SKKanGAS inh: S. pyogenes SKKanGAS growth inhibitors in kanamycin, primary screen, streptokinase expression inhibitor project, SKKanGAS strain, BacTiter-Glo luminescence | 300,000 tested, 1.3% active | 6 h | inhibition, % at 7.5 µM;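 active means mean replicate score, as percent of positive control median, at least 50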;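 further: strain carries kanamycin resistance gene driven by streptokinase promoter and grows in 40 µg/ml kanamycin; loss of luminescence reflects streptokinase promoter inhibition or plain growth inhibition; 0% = median of DMSO wells and 100% = positive control at its reference dose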
tim23-1 inh: growth inhibitors of tim23-1 mutant yeast, primary screen, luminescence, uHTS | S. cerevisiae tim23-1 growth, BacTiter-Glo luminescence, 24 h | inhibition, % at 20 µM | 330,000 tested, 1.3% active | AID 463212, 2010;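 active means growth inhibition of the mutant yeast at or above 50%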;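 further: temperature-sensitive mutant grown at 25 °C; plate controls were DMSO-treated mutant yeast for no effect and medium wells lacking yeast for full effect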
PfHsp90 set2: growth inhibition of PfHsp90-expressing yeast, primary screen, antimalarial PfHsp90 inhibitor project, S. cerevisiae, BacTiter-Glo luminescence, single point, set 2; inhibition, % at 9.4 µM; 310,000 tested, 0.32% active; AID 504621, 2011; BacTiter-Glo ATP, 48 h; yeast lacking PDR1 and PDR3 efflux regulators;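 active means every replicate shows inhibition above about 80%, whatever the replicate mean, limit read from the data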;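 further: 0% = DMSO neutral controls and 100% = 20 µM radicicol positive controls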
TIM10 inh: growth inhibitors of isogenic TIM10 control yeast, primary screen, counter-screen for tim10-1 yeast inhibitor project, luminescence, uHTS. S. cerevisiae TIM10 strain growth, BacTiter-Glo luminescence, 24 h. inhibition, % at 10 µM. 330,000 tested, 1.4% active;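 active means inhibition of 40% or more at the single tested concentration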;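 further: wild-type TIM10 isogenic control strain grown at permissive 25 °C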
ATG4B inh: ATG4B protease inhibitors, primary screen, biochemical, fluorescence, uHTS; 340,000 tested, 0.51% active; Cysteine protease ATG4B (Homo sapiens), Q9Y4P1; ATG4B cleavage of LC3-PLA2, NBD-HPC fluorescence, 1 h; inhibition, % at 8.33 µM; in the data active means inhibition above about 40%
Target sequence (Q9Y4P1 whole entry, looked up): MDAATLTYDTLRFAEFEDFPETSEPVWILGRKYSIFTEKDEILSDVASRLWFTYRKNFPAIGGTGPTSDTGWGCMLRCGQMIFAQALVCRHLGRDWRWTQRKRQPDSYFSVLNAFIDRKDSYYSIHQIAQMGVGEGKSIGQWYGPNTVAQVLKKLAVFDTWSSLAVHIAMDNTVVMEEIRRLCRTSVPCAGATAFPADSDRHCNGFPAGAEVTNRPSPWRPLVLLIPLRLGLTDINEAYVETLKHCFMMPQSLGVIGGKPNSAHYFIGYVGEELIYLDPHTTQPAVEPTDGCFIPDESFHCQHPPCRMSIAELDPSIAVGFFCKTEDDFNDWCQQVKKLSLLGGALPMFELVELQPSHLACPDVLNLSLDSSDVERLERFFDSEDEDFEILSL
tim10-1 confirm: growth inhibitors of tim10-1 mutant yeast, confirmation, single concentration, luminescence, S. cerevisiae | shares compounds with tim10-1 inh | S. cerevisiae tim10-1 ts strain growth, BacTiter-Glo, 24 h | inhibition, % at 20 µM | 7,400 tested, 56% active | AID 463213, 2010;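 active means inhibition of yeast growth at or above a set limit in either of two repeat tests at 20 µM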;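 further: tim10-1 mutant grown at permissive 25 °C to find synthetic lethal compounds; 0% = DMSO yeast wells and 100% = medium wells without yeast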
TIM10 conf: growth inhibitors of wild-type TIM10 yeast, confirmation, counter-screen for tim10-1 synthetic lethality project, single concentration, luminescence, S. cerevisiae. shares compounds with TIM10 inh. S. cerevisiae tim10 strain growth, BacTiter-Glo luminescence, 24 h. inhibition, % at 10 µM. 4,600 tested, 63% active;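 active means inhibition of yeast growth at or above a set limit in either of two replicates at 10 µM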;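 further: this counterscreen used the strain with wild-type TIM10; 0% = yeast with DMSO and 100% = medium wells lacking yeast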
tim23-1 confirm: tim23-1 mutant yeast growth inhibitors, confirmation, luminescence, single concentration; shares compounds with tim23-1 inh; S. cerevisiae tim23-1 growth, BacTiter-Glo luminescence, 24 h; inhibition, % at 20 µM; 4,400 tested, 83% active; AID 463218, 2010;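 active means inhibition above about 39% in either of two replicate wells at 20 µM, limit read from the data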;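 further: temperature-sensitive tim23-1 mutant grown at 25 °C; 0% = DMSO wells with yeast and 100% = medium wells without yeast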
Numbers without * were called inactive. An excerpt weighted towards active compounds, which were near 4.7% of everything screened.

What do the screens show for `Clc1ccc2c(c1)C(C1=NCCN1)c1ccccc1CS2` (stereo not given)?
tim10-1 inh: -15; SKKanGAS inh: 2; tim23-1 inh: 2; PfHsp90 set2: -2; TIM10 inh: 6; ATG4B inh: 6

How did CCC(=O)NC(c1ccc(Cl)cc1Cl)c1ccc2cccnc2c1O (stereo not given) do in these assays?
tim10-1 inh: 48*; SKKanGAS inh: 64*; tim23-1 inh: 61*; PfHsp90 set2: 111*; TIM10 inh: 6; ATG4B inh: -2; tim10-1 confirm: 25; tim23-1 confirm: 52*

What do the screens show for `CC(C)N(C(=O)CSc1nnc(-c2cc3ccccc3cc2O)n1Cc1ccco1)C(C)C`?
tim10-1 inh: 32; SKKanGAS inh: 0; tim23-1 inh: 45; TIM10 inh: 32; ATG4B inh: -7

What do the screens show for `Cn1cc(C(=O)NCC(=O)Nc2ccccc2Br)cn1`?
tim10-1 inh: -11; tim23-1 inh: 0; PfHsp90 set2: 22; TIM10 inh: 0; ATG4B inh: -1

How did COc1ccc(OC)c(/C=c2\sc3nc(-c4cccs4)nn3c2=O)c1 do in these assays?
tim10-1 inh: 49*; SKKanGAS inh: 7; tim23-1 inh: 53*; PfHsp90 set2: 7; TIM10 inh: 28; ATG4B inh: -4; tim10-1 confirm: 37*; tim23-1 confirm: 47*

How did Cc1cc(C)nc(S/C=C/C(=O)c2ccc(F)cc2)n1 do in these assays?
tim10-1 inh: 41*; SKKanGAS inh: 4; tim23-1 inh: 56*; TIM10 inh: 48*; tim10-1 confirm: 28; TIM10 conf: 39*; tim23-1 confirm: 46*

How did N#CC(c1cccc(Cl)c1)c1ccc2c(C(F)(F)F)cc(C(F)(F)F)nc2n1 (stereo not given) do in these assays?
tim10-1 inh: 88*; SKKanGAS inh: 95*; tim23-1 inh: 79*; PfHsp90 set2: 16; TIM10 inh: 75*; ATG4B inh: 5; tim10-1 confirm: 70*; TIM10 conf: 65*; tim23-1 confirm: 72*

Results for COc1cc(C(=O)NCc2ccccc2Cl)ccc1OCC(=O)N1CCOCC1 ?
PfHsp90 set2: -7; ATG4B inh: -5

Results for CN=c1scc(-c2cccs2)n1/N=C/c1ccc(O)c(O)c1O ?
tim10-1 inh: 42*; SKKanGAS inh: 5; tim23-1 inh: 71*; PfHsp90 set2: 10; TIM10 inh: 32; ATG4B inh: 2; tim10-1 confirm: 19; tim23-1 confirm: 84*

How did S=c1[nH]nc(-c2ccc(Cl)cc2)n1/N=C/C=C/c1ccco1 do in these assays?
tim10-1 inh: 45*; SKKanGAS inh: 3; tim23-1 inh: 51*; PfHsp90 set2: -6; TIM10 inh: 36; ATG4B inh: -3; tim10-1 confirm: 29; tim23-1 confirm: 38

What do the screens show for `CN1CCN(c2ccc3c(c2)C2CC3CCN2C(=O)OCc2ccccc2)CC1` (stereo not given)?
PfHsp90 set2: -2; ATG4B inh: 2

Results for Cc1cccc(C(=O)O/N=C(\N)Cc2ccc([N+](=O)[O-])cc2)c1 ?
tim10-1 inh: 40*; SKKanGAS inh: 3; tim23-1 inh: 81*; PfHsp90 set2: 2; TIM10 inh: 87*; ATG4B inh: -1; tim10-1 confirm: 58*; TIM10 conf: 91*; tim23-1 confirm: 91*

Results for COc1ccc(NS(=O)(=O)c2ccc(N3CCOCC3)c(NC(=O)c3ccco3)c2)cc1 ?
tim10-1 inh: 17; SKKanGAS inh: -4; tim23-1 inh: 20; PfHsp90 set2: -43; TIM10 inh: 2; ATG4B inh: -2

Results for COc1cccc(/C=N/NC(=O)c2ccc(-c3ccccc3)cc2)c1O ?
tim10-1 inh: -12; SKKanGAS inh: 22; tim23-1 inh: -2; TIM10 inh: 6; ATG4B inh: -8

How did O=[N+]([O-])c1cc(-c2ncccn2)c([N+](=O)[O-])s1 do in these assays?
tim10-1 inh: 88*; SKKanGAS inh: 1; tim23-1 inh: 51*; PfHsp90 set2: -5; TIM10 inh: 91*; ATG4B inh: 8; tim10-1 confirm: 84*; TIM10 conf: 99*; tim23-1 confirm: 92*

What do the screens show for `Cc1nc(Nc2cccc(F)c2)c2oc3ccccc3c2n1`?
tim10-1 inh: 44*; SKKanGAS inh: -4; tim23-1 inh: 55*; PfHsp90 set2: -10; TIM10 inh: 5; ATG4B inh: 16; tim10-1 confirm: 29; tim23-1 confirm: 60*

How did CCOC(=O)c1ccc(NC(=O)Nc2ncc(Cl)cc2Cl)cc1 do in these assays?
tim10-1 inh: 70*; SKKanGAS inh: 9; tim23-1 inh: 56*; TIM10 inh: 76*; tim10-1 confirm: 78*; TIM10 conf: 76*; tim23-1 confirm: 69*

What do the screens show for `CCCNC(=O)c1nnsc1S(=O)(=O)c1ccc(Cl)cc1`?
tim10-1 inh: 75*; tim23-1 inh: 64*; PfHsp90 set2: 105*; TIM10 inh: 76*; ATG4B inh: 3; tim10-1 confirm: 66*; TIM10 conf: 70*; tim23-1 confirm: 63*

Results for Cc1ccc2cc(/C=C/C(=O)c3ccco3)c(Cl)nc2c1 ?
tim10-1 inh: 54*; SKKanGAS inh: -12; tim23-1 inh: 80*; TIM10 inh: 61*; ATG4B inh: 3; tim10-1 confirm: 54*; TIM10 conf: 61*; tim23-1 confirm: 65*

Assay outcomes as filed in PubChem BioAssay.
